PubChem BioAssay AID1619 (SRMLSC, 2009)
Among all 220,000 compounds or so, about 830 (0.38%) were called active.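 Rule for the calls: active = compound inhibiting the enzyme by more than half at any dose during confirmatory dose-response retesting; inconclusive = strong single-dose inhibitors picked by rank but not retested; inactive = the rest.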 The list is a sample of the results. Potency and affinity values are given separately.

The compounds below were run against Leucine aminopeptidase (Plasmodium falciparum (isolate 3D7)) (UniProt Q8IL11) (assay: P. falciparum M17LAP inhibitors, primary screen, biochemical, fluorogenic H-Leu-NHMec substrate, 1536-well (AID 1619;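 note: plate controls were full reaction with DMSO carrier for no effect and no enzyme background for full effect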)). Details: recombinant M17LAP, H-Leu-NHMec fluorogenic kinetic assay; at 30 µM; active compounds read high.
Leucine aminopeptidase (Plasmodium falciparum (isolate 3D7)), sequence (Q8IL11 whole entry, looked up): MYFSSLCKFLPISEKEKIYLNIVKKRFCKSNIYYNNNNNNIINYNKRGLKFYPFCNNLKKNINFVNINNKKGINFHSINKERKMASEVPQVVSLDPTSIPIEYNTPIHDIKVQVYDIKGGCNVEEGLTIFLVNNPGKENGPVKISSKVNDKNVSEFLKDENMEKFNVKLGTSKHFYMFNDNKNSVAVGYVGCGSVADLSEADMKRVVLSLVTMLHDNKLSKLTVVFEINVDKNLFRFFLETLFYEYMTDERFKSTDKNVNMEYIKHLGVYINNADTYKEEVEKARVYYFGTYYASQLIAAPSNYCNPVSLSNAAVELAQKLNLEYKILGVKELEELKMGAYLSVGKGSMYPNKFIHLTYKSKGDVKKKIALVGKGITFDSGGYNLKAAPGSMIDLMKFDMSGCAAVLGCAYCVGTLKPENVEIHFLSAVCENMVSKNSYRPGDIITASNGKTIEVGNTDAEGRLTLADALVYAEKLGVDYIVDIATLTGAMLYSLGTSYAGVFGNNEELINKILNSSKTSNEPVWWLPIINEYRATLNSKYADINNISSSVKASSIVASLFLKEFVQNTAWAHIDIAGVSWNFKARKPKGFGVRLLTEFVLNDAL

inhibition, inactive:
O=C(Cn1nc(-c2ccccc2)c2ccccc2c1=O)Nc1ccc2c(c1)nc1n2CCOC1 -12.9%
Cn1c(=O)c2c(nc(SCC(=O)Nc3ccccc3)n2C)n(C)c1=O 0.43%
C=CCn1c(SCC(=O)Nc2cccc3ccccc23)nnc1-c1cnccn1 1.49%
Cn1ccnc1SCC(=O)Nc1cccc2ccccc12 16.9%
Nc1cc(=O)nc(SCC(=O)Nc2ccccc2)n1-c1ccccc1 22.1%
C=CCn1c(N)cc(=O)nc1SCC(=O)Nc1ccccc1 20%
C=CCn1c(N)cc(=O)nc1SCC(=O)Nc1ccc(C)cc1 23.5%
Nc1cc(=O)nc(SCC(=O)Nc2cccc3ccccc23)n1CCc1ccccc1 43.5%
C=CCn1c(SCC(=O)Nc2ccccc2OC)nc(O)c(CC)c1=O 35.8%
COc1cc2c(cc1NC(=O)/C=C/c1ccc([N+](=O)[O-])cc1)oc1ccccc12 -1.67%
CC1=C/C(=N\NC(=O)c2ccc(O)cc2)CC1 12.2%
COc1ccccc1-c1nnc(SC(C(=O)c2c[nH]c3ccccc23)c2ccccc2)n1C (centres undefined) 6.65%
CCCC(=O)NNC(=O)CCC(=O)Nc1ccccc1Cl 6.3%
Cc1cc(-c2onc(C)c2C(=O)O)no1 -2.33%
CC(C)C1CC(CCN2CCCCC2)(c2ccccc2)CCO1 (centres undefined) -6.12%
CC(=O)N1CCc2cc(C(=O)CN3CCN(c4ccccn4)CC3)ccc21 8.66%
COc1ccc(Cl)cc1-c1nc(SCC(=O)NC(C)C(C)C)n[nH]1 (centres undefined) -5.32%
CCc1c(O)nc(SCc2ccccc2)n(C(C)CC)c1=O (centres undefined) 36.5%
CCc1c(O)nc(SCC(=O)Nc2ccccc2)n(-c2ccccc2)c1=O -0.62%
O=C(NCc1ccco1)C1CC(c2ccc(Cl)cc2)=NO1 (centres undefined) 2.33%
O=Nc1c(O)n(Cc2ccc(Cl)cc2Cl)c2ccccc12 -0.24%
CC(C)(C)c1cc(C(=O)O)n(Cc2ccc(Cl)cc2Cl)n1 -0.53%
O=C(COC(=O)C1(c2ccc(Cl)cc2)CCCC1)NCc1ccco1 -0.44%
Oc1ccc(/C=N/NC(=S)Nc2cccnc2)cc1 33.2%
Fc1ccc(/C=N/NC(=S)Nc2cccnc2)cc1F 8.17%
O=C(CSc1nnc(-c2ccc(Cl)cc2)n1Cc1ccco1)NCc1ccc2c(c1)OCO2 7.75%
O=C(N/N=C/c1cccs1)c1cccc2cc[nH]c12 8.58%
C=CCOc1ccc(/C=C2\C(=N)N3N=C(S(=O)(=O)CC)SC3=NC2=O)cc1OC 1.58%
CCS(=O)(=O)C1=NN2C(=N)/C(=C\c3ccc(SCc4ccco4)o3)C(=O)N=C2S1 33.6%
COc1ccc(/C=C/C(=O)NCC(=O)N2CCC(N(C)CCN3CCOCC3)CC2)cc1OC 0.93%
COC(=O)c1sc2nc(CN3CCN(c4ccc(OC)cc4)CC3)[nH]c(=O)c2c1C 0.73%
O=C(COC(=O)c1ccccc1NC(=O)C1CC1)c1ccc2c(c1)OCCO2 12.2%
CC(C)C(=O)Nc1ccccc1C(=O)OCC(=O)c1ccc2c(c1)OCCO2 0.77%
O=Cc1ccc(-c2cccc(C(=O)O)c2)o1 17%
O=C1c2ccccc2C(=O)N1CCCc1nc(-c2ccncc2)no1 -5.77%
CCOC(=O)N1CCN(C(=O)CCN2C(=O)COc3ccc(C)cc32)CC1 -3.49%
Cc1c(NC(=O)CSc2nc3ccccc3s2)c(=O)n(-c2ccccc2)n1C 14.2%
CN1CCC(Oc2ccccc2Sc2ccccc2)CC1 2.7%
Cc1ccc(S(=O)(=O)Nc2ccccc2C(=O)Nc2ccc(S(=O)(=O)Nc3nccc(C)n3)cc2)cc1 -17.2%
CC(=O)Nc1ccc(NC(=O)CSc2nnc(C)c(=O)[nH]2)cc1 5.47%
Cc1cccc(C)c1NC(=O)CSc1nnc(C)c(=O)[nH]1 15.2%
Cc1nnc(SCC(=O)Nc2ccc3c(c2)OCO3)[nH]c1=O 6.76%
Cc1nnc(SCC(=O)Nc2ccccc2)[nH]c1=O 41.7%
O=c1c2ccccc2nnn1Cc1ccc2ccccc2c1 -5.34%
COc1ccc(-n2c(SC(CN3CCCCC3)CN3CCCC3=O)nc3ccccc3c2=O)cc1 (centres undefined) 0.58%
CCOC(=O)C1=C(O)/C(=C/c2ccc(OCC(=O)O)c(OC)c2)SC1=Nc1ccc(OC)cc1 41.7%
CCOC(=O)C1=C(O)/C(=C/c2ccc(OCC(=O)O)c(OC)c2)SC1=Nc1ccc(OCC)cc1 38.5%
CCOC(=O)C1=C(O)/C(=C/c2ccc(OCC(=O)O)c(OCC)c2)SC1=Nc1ccccc1 43.5%
CCOc1cc(C=C2C(=O)c3ccccc3C2=O)ccc1OCC(=O)Nc1ccc(C)cc1 6.24%
Cc1ccc(C(=O)Nc2nc3ccc(S(C)(=O)=O)cc3s2)o1 48.6%
CCOc1cc(S(=O)(=O)NC2CCCCCC2)ccc1F 4.34%
Cc1cccc(Nc2nnc(SCC(=O)N(C)C3CCS(=O)(=O)C3)s2)c1C (centres undefined) 35%
Cc1ccc(Nc2nnc(SCC(=O)c3ccc(Br)s3)s2)c(C)c1 27.2%
Cc1nc(CSc2nnc(Nc3cccc(C)c3C)s2)cs1 22.7%
Cc1ccc(Nc2nnc(SCC(=O)NC3CCS(=O)(=O)C3)s2)c(C)c1 (centres undefined) 9.77%
O=C1CCCCC1Sc1nnc(Nc2ccccc2)s1 (centres undefined) 16.7%
CCc1ccc(Nc2nnc(SCC(=O)N(C)C3CCS(=O)(=O)C3)s2)cc1 (centres undefined) 6.41%
Cc1cccc(Nc2nnc(SCC3CCCCO3)s2)c1C (centres undefined) 13.4%
Cc1cccc(Nc2nc3ccccc3s2)c1C 0.94%
CCSc1ccc2cc(OC)ccc2[n+]1CC 2.2%
Cc1ccc(NC(=O)CNCc2ccccc2)cc1Br 1.6%
CCC(C)(C)n1nnnc1CN1CCN(C(c2ccccc2)c2ccccc2)CC1 7.37%
O=C1CSC2(CCCCC2)N1CCO 15.1%
O=S1(=O)CCC(NC(=S)NC2CCS(=O)(=O)C2)C1 (centres undefined) 1.24%
CCOCCCNC(=S)N1C2CCC1CC(NC(=O)NC13CC4CC(CC(C4)C1)C3)C2 (centres undefined) 2.02%
C=CC(=O)N=c1sc2ccccc2n1-c1ccccc1 -2.28%
c1ccc(-c2ccccc2OCCCN2CCCCCC2)cc1 -1.36%
Cc1cccc(NS(=O)(=O)c2cnc[nH]2)c1 -0.29%
CCCCN=C(C)C1=C(O)CSC1=O 12.4%
CC(C)c1ccc(Nc2nnc(SC3CCOC3=O)s2)cc1 (centres undefined) 32.8%
Cc1ccc(Nc2nnc(SCC3CCCCO3)s2)cc1 (centres undefined) 13.8%
Cc1cc(C)n(-c2ccc(C(=O)Nc3nnc(C4CC4)s3)cc2)n1 4.37%
COc1ccc(OC)c(NC(=O)c2ccc(CSc3nnc(C)s3)cc2)c1 -1.27%
N/C(=N\OC(=O)COc1ccc(Br)cc1Cl)c1ccccn1 -6.93%
O=C1C(C2=NC(c3ccccn3)C3C(=O)N(c4ccccc4)C(=O)C23)=C(O)c2ccccc21 (centres undefined) -11%
O=C1C(C2=NC(c3ccccn3)C3C(=O)N(c4ccc(OC(F)(F)F)cc4)C(=O)C23)=C(O)c2ccccc21 (centres undefined) -6.84%
O=C1C(C2=NC(c3ccccn3)C3C(=O)N(c4ccc(Cl)cc4Cl)C(=O)C23)=C(O)c2ccccc21 (centres undefined) 3.81%
O=C(C1=NN(c2ccccc2)C2C(=O)N(c3ccc(Cl)cc3)C(=O)C12)c1ccccc1 (centres undefined) 4.99%
O=C(NNC(=O)c1cccc2ccccc12)c1ccc(-c2ccccc2)cc1 -1.51%
CCCCOC(=O)c1ccc(NC(=O)C(=O)NCCN(C)C)cc1 4.81%
Cn1cnc([N+](=O)[O-])c1Oc1cccc(O)c1 -5.34%
Cc1noc(NS(=O)(=O)c2ccc(NC(=O)CSc3ncccn3)cc2)c1C -8.95%
O=C(CSc1nc2ccccc2s1)Nn1cnnc1 6.17%
Cc1cc(C)nc(SCC(=O)Nc2ccc(S(=O)(=O)Nc3ncccn3)cc2)n1 0.08%
Cc1cc(NS(=O)(=O)c2ccc(NC(=O)Nc3cccc(Cl)c3)cc2)no1 41%
O=C(CSc1ccccc1)Nc1ccc(S(=O)(=O)Nc2ncccn2)cc1 4.72%
Cc1cc(NS(=O)(=O)c2ccc(NC(=O)Nc3ccccc3)cc2)no1 53.6%
Cc1cc(C)nc(NC(=O)CSc2nc3ccccc3s2)n1 -0.55%
Cc1noc(NS(=O)(=O)c2ccc(NC(=O)CSc3nc4ccccc4[nH]3)cc2)c1C -54.8%
Cc1nn(-c2ccccc2)c(Cl)c1/C=C(\C#N)C(=O)NC(C)C 0.39%
COCc1cc(C)nc(N/N=C/c2ccc(Cl)c(Cl)c2)c1C#N -7.61%
O=[N+]([O-])c1ccc(Nc2c3ccccc3nc3ccccc23)cc1 -29.4%
Cc1ccc(NC(=O)CN2C(=O)N/C(=C\c3cccnc3)C2=O)cc1 2.33%
Cc1ccc(Cn2c(SCc3cccnc3)nc3c2c(=O)n(C)c(=O)n3C)cc1 5.09%
